Screens as filed in PubChem BioAssay.
YopH PTP inh: YopH (Yersinia) phosphatase inhibition | fluorescence Ex485/Em525 | inhibition, % (test concentration not listed) | hit rate 0.16% among 140,000 | AID 898; in the data active = inhibition above about 50%
RmlCD inh mix: RmlC/RmlD inhibition, mixture screen. inhibition, % at 5.5 µM. RmlC/RmlD coupled enzyme inhibition, 384-well mixture HTS. AID 1532. hit rate 0.39% among 110,000; in the data active = inhibition above about 30%, passing the limit was not always enough
RmlCD artifact: shows fluorescent artifact in RmlC/RmlD assay, dose-response counter-screen; hit rate 96% among 360; RmlC/RmlD assay fluorescence artifact counter-screen; calls only; shares compounds with RmlCD inh mix; call rule not given here;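 note: compound alone with no enzyme and no substrates present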
Active calls of the source: *; . = not tested or not shown; + = active, no number. Hits are enriched below; roughly 0.41% of the tested compounds scored in any of these assays.

SMILES	YopH PTP inh	RmlCD inh mix	others
CCCc1cc(=O)n2c([nH]c3ccccc32)c1C#N	-20	39*	RmlCD artifact=+
CCOc1ccc(NC(=O)c2cc3cc4ccc(OC)cc4nc3o2)cc1	-27	105*	RmlCD artifact=+
O=C(N[C@@H](Cc1ccc(O)cc1)C(=O)O)c1cccnc1	.	3
COc1cccc(/C=N/NC(=O)c2cc3c(OC)cccc3[nH]2)c1OC	-11	.
O=C(Nc1ccc2c(c1)OCO2)c1ccc2c(c1)S(=O)(=O)c1ccccc1C2=O	.	8
CCOC(=O)Nc1ccc2c(CN3C(=O)NC(CC)(CC)C3=O)cc(=O)oc2c1	-17	38
N#Cc1cc2c(nc1SCC(=O)N1CCOCC1)CCCCC2	-6	-12
CCc1ccc(-c2cc(C(F)(F)F)n3nc(C(=O)Nc4cnn(Cc5ccccc5C)c4)cc3n2)s1	-28	+	RmlCD artifact=+
O=S(=O)(c1cccc(-c2cn3cccnc3n2)c1)N1CCCCCC1	-33	-25
COc1ccccc1NC(=O)c1sc2ncn(Cc3ccc(C)cc3)c(=O)c2c1C	-31	36
Cc1cc(C)n(-c2ccc(Cl)c(C(=O)Nc3cc(C(F)(F)F)ccc3Cl)n2)n1	8	.
COCCCNC(=O)CC(NS(=O)(=O)c1ccc(C)cc1)c1ccco1 (stereo unspecified)	-26	11
COc1ccc(C2CC(c3ccccc3)=NN2c2ccc(/C=N/NC(=O)c3ccncc3)cc2)cc1 (stereo unspecified)	-8	8
O=C1NCCCC2c3c(cc(Br)c(O)c3Br)OC12N1CCOCC1 (stereo unspecified)	-51	-5
Nc1cccc(-c2nc3cc(S(=O)(=O)c4ccc5oc(-c6cccc(N)c6)nc5c4)ccc3o2)c1	4	46*	RmlCD artifact=+
C=CCN(CC=C)CC(O)CN(c1cc([N+](=O)[O-])ccc1OC)S(=O)(=O)c1ccccc1 (stereo unspecified)	-45	.
O=C(COC(=O)c1cc([N+](=O)[O-])ccc1NCCO)c1ccccc1	-21	.
C[C@@H]1CCC[C@@]2(O[C@@H](CCO)C[C@H](O)[C@H]2O)O1	.	3
CC(C)(O)C#Cc1ccc(C(=O)NCc2ccccc2)s1	-18	-9
Cc1cnc(-c2nnc(N(C)C(=O)C3CCOC3)s2)cn1 (stereo unspecified)	-15	.
CC1CCc2c(sc(Nc3nc4c(F)cccc4s3)c2C(N)=O)C1 (stereo unspecified)	7	.
COCC(=O)N(C)c1nnc(-c2ccccn2)s1	-22	111*	RmlCD artifact=+
COC(=O)C1CC(=O)c2ccsc2C1 (stereo unspecified)	-11	.
CC(C)OC(=O)CC(=O)CSc1nc2c(cc1C#N)CCCCCC2	10	+	RmlCD artifact=+
COC1=C(N)C(=O)c2nc(-c3nc(C(=O)O)c(C)c(-c4ccc(OC)c(OC)c4O)c3N)ccc2C1=O	101*	16
SMILES	YopH PTP inh	RmlCD inh mix	others
CCn1c(/C=N/n2cnnc2)nc2ccccc21	-41	73*	RmlCD artifact=+
N#Cc1ccccc1NC(=O)Nc1cccc(Cl)c1	-5	44*	RmlCD artifact=+
Cc1nc2c(c(=O)n1CCC1=CCCCC1)c1nc3ccccc3nc1n2/N=C/c1ccccc1	-11	-5	RmlCD artifact=+
CC1(c2nnc(-c3ccc(F)cc3)o2)CC(c2ccncc2)=NO1 (stereo unspecified)	.	-9
O=C(NCc1ccco1)c1ccc2nc3sc4c(c3c(=O)n2c1)CCCC4	-46	46*	RmlCD artifact=+
CCC1=C(OC(=O)N(CC)CC)N2C(=O)OC(=NCCc3c[nH]c4ccccc34)[C@]2(C)[C@H]2C1=CC[C@H]1C(=O)N(CC(=O)OC)C(=O)[C@H]12	.	-12
CC1(C)CCCN(C(=O)c2coc(=O)c(Br)c2)C1	-57	54*	RmlCD artifact=+
Cc1ccccc1NC(=O)c1ccc(Cl)c(NC(=O)c2ccncc2)c1	-37	.
O=C(c1ccc(F)cc1)n1ccc(-c2cnc(-c3ccccc3)s2)n1	-8	80*	RmlCD artifact=+
Cc1ccc(-c2nc3ccccc3[nH]2)cc1NC(=O)c1sc2cc(Cl)ccc2c1Cl	-6	.
CCN(C(=O)c1c(C)cc(=O)oc1C)c1ccc2c(c1)OCO2	-33	-8
CCOC(=O)c1sc2nc(N3CCOCC3)c3c(c2c1N)CC(C)(C)N(C)C3	-18	23
CCOC(=O)Nc1sc(C)c(C)c1C(N)=O	-34	.
CCOC(=O)c1sc(-c2ccccc2)cc1NC(=O)Nc1ccc([N+](=O)[O-])cc1	-11	.
CC(=O)Nc1c(OC(C)=O)ccc2c(C)cc(=O)oc12	-43	+	RmlCD artifact=+
CCOC(=O)c1c2c(n(C)c1COC)C(=O)C(=O)c1ccc(Br)cc1-2	80*	8
O=S1(=O)c2ccccc2C(CCO)N1Cc1ccccc1 (stereo unspecified)	.	-1
CCN(CC)c1ccc2cc(-c3nc4ccccc4[nH]3)c(=O)oc2c1	-21	30*	RmlCD artifact=+
O=C(COc1ccccc1Cl)NCCC1=CCCCC1	-27	.
CCOC(=O)Nc1nnc(-c2ccc(OC)c(OC)c2)s1	2	31*
O=C(COC(=O)/C=C/c1ccc([N+](=O)[O-])cc1)NCc1ccccc1	-17	.
Cc1ccc(NC2=C(Cl)C(=O)c3ccccc3C2=O)cc1	3	.
CCc1cc(=O)oc2cc(OC(C)=O)cc(OC(C)=O)c12	-19	.	RmlCD artifact=+
CC(=O)Nc1nonc1-c1nc2ccccc2n1CCC(C)C	-39	.
CCn1c(C)nc2cc(C(=O)N/N=C(\C)c3ccc(OC)cc3O)ccc21	.	.	RmlCD artifact=+
SMILES	YopH PTP inh	RmlCD inh mix	others
COc1ccc(OCCCC(=O)Nc2cccc([N+](=O)[O-])c2C)cc1	-36	.
O=[N+]([O-])c1ccc(/C=N/n2cnc3ccccc32)s1	-10	.
Cn1ccc(C(=O)Nc2ccc(Br)cc2Br)n1	-26	.
COc1ccc2c3c(c(=O)oc2c1OCC(N)=O)CCCC3	-16	32*	RmlCD artifact=+
COc1ccccc1C(=O)NCCCN1CCCC1=O	3	-11
COc1ccc(C2NC(=O)c3sc4nc(C)c(C(C)=O)c(-c5ccc(Cl)cc5)c4c3N2)cc1 (stereo unspecified)	-33	52*	RmlCD artifact=+
CC1=C(C#N)C(c2cccnc2)C2=C(CC(C)(C)CC2=O)N1 (stereo unspecified)	-16	59*	RmlCD artifact=+
O=C(CSc1ccc(C(F)(F)F)cc1[N+](=O)[O-])Nc1ccc2ccccc2c1	-10	.
CCOC(=O)CC(=O)CSc1nc2c(cc1C#N)CCC2	2	80*	RmlCD artifact=+
c1ccc2cc(-c3cc4ccccn4c3)ccc2c1	-48	91*	RmlCD artifact=+
Cc1ccc(NC(=O)CCC(=O)OCc2ccc(Br)cc2)cc1	-26	.
COc1cc(NC(=O)c2cccs2)c(C(=O)OCC(=O)NC(C)c2ccccc2)cc1OC (stereo unspecified)	2	-6
CN(C)CCCNS(=O)(=O)c1ccc(N2CCC(c3ccc(Cl)cc3)=N2)cc1	-14	93*	RmlCD artifact=+
CCN1CCc2c(sc(N)c2C#N)C1	-18	8
O=C(NC(=S)N(Cc1ccccc1)c1ccccn1)C1CC1	-20	.
O=C(NCC1CCCO1)c1cc(-c2ccco2)nc2ccccc12 (stereo unspecified)	-37	53*	RmlCD artifact=+
COC(=O)C1=CN(CC2CCCO2)C=C(C(=O)OC)C1c1ccccc1C(F)(F)F (stereo unspecified)	2	8
O=c1oc2c(CN3CCOCC3)c(O)ccc2c2c1CCCC2	-14	147*	RmlCD artifact=+
CCc1ccc(OCC(=O)N(C)C2CCS(=O)(=O)C2)cc1 (stereo unspecified)	-26	4
O=C(c1ccco1)N1CCN(CCCCOc2ccc(F)cc2)CC1	-6	.
CCN(CC)c1ccc(/C=N/NC(=O)OC)c(O)c1	2	17
Cc1cccn2c(=O)c3cc(C(=O)NCCc4ccccc4)c(=N)n(CCCn4ccnc4)c3nc12	-16	38*	RmlCD artifact=+
COC(=O)[C@@H]1C[C@@]2(O)[C@H](O)[C@H](O)[C@H](O)C[C@H]2N1C/C=C/c1ccccc1	.	-13
Cc1nc2c(sc3nc4c(cc32)COC(C)(C)C4)c(=O)o1	-43	42*	RmlCD artifact=+
CN1CCN(Cc2c(O)ccc3c(-c4ccccc4)cc(=O)oc23)CC1	-30	-6
Cc1cc(=O)oc2cc(O)ccc12	.	84*	RmlCD artifact=+
